From publication PMC8384837, “Expanding the binding specificity for RNA recognition by a PUF domain”

Columns and labels:
Test in all cases: yeast three-hybrid, YBZ-1, SC-Leu-His + 0.5 mM 3-AT, 4 days
Conditions in all cases: tags: N-Gal4 AD-HA kept; label: inside an RPR1-promoter hybrid RNA with tandem MS2 sites; ssRNA
[1] = target: PUM1 PUF domain R5-DYG (Homo sapiens, UniProt Q14671 828-1176, C1007D;R1008Y;Q1011G)
Method in brief: (§1)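 Sequencing with Illumina followed PCR amplification of the repeat regions from transformants grown four days on SC-Leu (input) or SC-Leu-His + 0.5 mM 3-AT (selection). The transformants were strain YBZ-1 with a LexA–MS2 coat fusion and a HIS3 reporter, carrying Pumilio-1 PUF domain libraries and matching RNA elements. The interaction score is the log change in variant frequency from input to selection, computed in log2 with a pseudocount of 1 for absent variants.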

[2] = target: PUM1 PUF domain R3-VRC (Homo sapiens, UniProt Q14671 828-1176, C935V;Q939C)
Method in brief: as §1

[3] = target: T1, PUM1 PUF domain R6-KFG (Homo sapiens, UniProt Q14671 828-1176, N1043K;Y1044F;Q1047G)
T1 sequence: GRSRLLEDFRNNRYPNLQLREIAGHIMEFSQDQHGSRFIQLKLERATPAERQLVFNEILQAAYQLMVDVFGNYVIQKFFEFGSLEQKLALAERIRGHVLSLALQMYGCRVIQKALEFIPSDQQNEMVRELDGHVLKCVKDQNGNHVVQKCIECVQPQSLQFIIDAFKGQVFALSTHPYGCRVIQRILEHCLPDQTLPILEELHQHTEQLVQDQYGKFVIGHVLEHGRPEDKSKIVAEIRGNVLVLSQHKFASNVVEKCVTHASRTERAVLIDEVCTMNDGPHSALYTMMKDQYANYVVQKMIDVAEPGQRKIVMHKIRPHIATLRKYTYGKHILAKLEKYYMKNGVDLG
Method in brief: as §1

[4] = target: PUM1 PUF domain R3-IRC (Homo sapiens, UniProt Q14671 828-1176, C935I;Q939C)
Method in brief: as §1

[5] = target: PUM1 PUF domain R4-GPC (Homo sapiens, UniProt Q14671 828-1176, N971G;H972P;Q975C)
Method in brief: as §1

[6] = target: PUM1 PUF domain R4-YFG (Homo sapiens, UniProt Q14671 828-1176, N971Y;H972F;Q975G)
Method in brief: as §1

[7] = target: PUM1 PUF domain R3-FWS (Homo sapiens, UniProt Q14671 828-1176, C935F;R936W;Q939S)
Method in brief: as §1

[8] = target: PUM1 PUF domain R8-PWK (Homo sapiens, UniProt Q14671 828-1176, N1122P;Y1123W;Q1126K)
Method in brief: as §1

[9] = target: PUM1 PUF domain R1-NWR (Homo sapiens, UniProt Q14671 828-1176, S863N;R864W;Q867R)
Method in brief: as §1

[10] = target: PUM1 PUF domain R4-MNV (Homo sapiens, UniProt Q14671 828-1176, N971M;H972N;Q975V)
Method in brief: as §1

Sequence: GGCUAGAACUAGUGGAUCCCCCGGCGCCCGGCGGCUCGAGCCCGGGUAAGUGUAAAUAGUCUGCAUGCCGCCGGGCGCCAUGCCUGCAGGUCGACUCUAGAAAACAUG
- binding signal [1]: 3.86 log2 enrichment (interaction score)
- binding signal [2]: 3.72 log2 enrichment (interaction score)
- binding signal [3]: 3.39 log2 enrichment (interaction score)
- binding signal [4]: 2.81 log2 enrichment (interaction score)
- binding signal [5]: 4.57 log2 enrichment (interaction score)
- binding signal [6]: 2.07 log2 enrichment (interaction score)
- binding signal [7]: 3.07 log2 enrichment (interaction score)

Sequence: GGCUAGAACUAGUGGAUCCCCCGGCGCCCGGCGGCUCGAGCCCGGGUAAGUGUAAGUAGUCUGCAUGCCGCCGGGCGCCAUGCCUGCAGGUCGACUCUAGAAAACAUG
- binding signal [2]: 0.33 log2 enrichment (interaction score)
- binding signal [7]: 7.37 log2 enrichment (interaction score)

Sequence: GGCUAGAACUAGUGGAUCCCCCGGCGCCCGGCGGCUCGAGCCCGGGUAAGUGUCAAUAGUCUGCAUGCCGCCGGGCGCCAUGCCUGCAGGUCGACUCUAGAAAACAUG
- binding signal [1]: 3.79 log2 enrichment (interaction score)

Sequence: GGCUAGAACUAGUGGAUCCCCCGGCGCCCGGCGGCUCGAGCCCGGGUAAGCGUAAAUAGUCUGCAUGCCGCCGGGCGCCAUGCCUGCAGGUCGACUCUAGAAAACAUG
- binding signal [8]: 5.71 log2 enrichment (interaction score)

Sequence: GGCUAGAACUAGUGGAUCCCCCGGCGCCCGGCGGCUCGAGCCCGGGUAAGUGUAAAUCGUCUGCAUGCCGCCGGGCGCCAUGCCUGCAGGUCGACUCUAGAAAACAUG
- binding signal [9]: 6.94 log2 enrichment (interaction score)

Sequence: GGCUAGAACUAGUGGAUCCCCCGGCGCCCGGCGGCUCGAGCCCGGGUAAGUGUAAAUUGUCUGCAUGCCGCCGGGCGCCAUGCCUGCAGGUCGACUCUAGAAAACAUG
- binding signal [9]: 4.99 log2 enrichment (interaction score)

Sequence: GGCUAGAACUAGUGGAUCCCCCGGCGCCCGGCGGCUCGAGCCCGGGUAAGUGUACAUAGUCUGCAUGCCGCCGGGCGCCAUGCCUGCAGGUCGACUCUAGAAAACAUG
- binding signal [10]: 0.87 log2 enrichment (interaction score)
- binding signal [5]: 1.58 log2 enrichment (interaction score)

Sequence: GGCUAGAACUAGUGGAUCCCCCGGCGCCCGGCGGCUCGAGCCCGGGUAAGUGUAUAUAGUCUGCAUGCCGCCGGGCGCCAUGCCUGCAGGUCGACUCUAGAAAACAUG
- binding signal [10]: 3.98 log2 enrichment (interaction score)
- binding signal [5]: 2.93 log2 enrichment (interaction score)
- binding signal [6]: 3.63 log2 enrichment (interaction score)

Sequence: GGCUAGAACUAGUGGAUCCCCCGGCGCCCGGCGGCUCGAGCCCGGGUAAGUGUAAUUAGUCUGCAUGCCGCCGGGCGCCAUGCCUGCAGGUCGACUCUAGAAAACAUG
- binding signal [7]: 2.99 log2 enrichment (interaction score)
